# Hit rate of the full screen: of about 52,000 compounds, about 4,300 (8.3%) were called active. Only a selection was taken, and actives are over-represented in it overall. Unmarked numbers belong to inactive results. Rule as the data show it: active = survival mostly below about 52% (no sharp cut-off); inactive = mostly above about 56%.
# System: DeltatarO mutant
# Assay: S. aureus survival, RN4220 and DeltatarO strains – OD600, teichoic acid synthesis inhibitors, primary screen (AID 463173)
# Settings: S. aureus RN4220 wild type/DeltatarO growth, OD600, 18 h, active compounds read low, screened at 18.75 µg/mL (by protocol)
row,SMILES,survival
1,Cc1ccc(OCCCn2c(C3CC(=O)N(c4cccc(Cl)c4)C3)nc3ccccc32)c(C)c1 (stereo not drawn),76%
2,Nc1ncc(S(=O)(=O)Nc2ccc(OC(F)(F)F)cc2)cn1,79%
3,O=C(NCCc1ccc(Cl)cc1)C(=O)NCC(c1cccs1)S(=O)(=O)c1ccccc1 (stereo not drawn),77%
4,O=C1CC2CCC(CN1)N2S(=O)(=O)c1ccc(C(=O)O)cc1 (stereo not drawn),93%
5,O=C(NCc1ccccc1)c1ccc2c(c1)CCN2S(=O)(=O)c1ccc(Cl)cc1,73%
6,Cc1ccc(NC(=O)c2c(C)oc3ncnc(N4CCCCC4)c23)c(C)c1,108%
7,Cc1ccc2nc(CSc3nnc(NC(=O)COc4ccccc4F)s3)cc(=O)n2c1,70%
8,Cc1ccccc1CNC(=O)Cn1nc(C)c2nn(-c3ccc(Cl)cc3)c(C)c2c1=O,37% (active)
9,Cc1cccc(-c2nc3c4ccccc4nc(NCCc4ccccc4)n3n2)c1,7% (active)
10,COc1ccc(NS(=O)(=O)c2ccc3c(c2)CCN3C(=O)CCC(=O)O)cc1Cl,93%
11,O=C(Nc1nnc(S(=O)(=O)N2CCOCC2)s1)c1ccc(F)cc1,78%
12,CC1CCCN(CCCNC(=O)c2cc3c(Cl)nc4ccccc4c3s2)C1 (stereo not drawn),125%
13,Cc1ccc(N2C(=O)c3[nH]nc(-c4ccc(Cl)cc4)c3C2c2ccc(F)cc2)cc1 (stereo not drawn),44% (active)
14,CCC(C)[C@@H](C(=O)Nc1ccc(C)cc1)N1Cc2ccccc2C1=O (stereo partly drawn),74%
15,CSc1cccc(NC(=O)Nc2ccccc2OCc2cc(=O)n3cc(C)ccc3n2)c1,102%
16,c1ccc(N2CCN(c3ncnc4c3nc3n4CCCCC3)CC2)cc1,89%
17,CCN(CC)c1ccc(NC(=O)Cn2cc3c(n2)CCCC3)c(C)c1,121%
18,Cc1cc(=O)n(Cc2ccccc2Cl)c2c1c(C)nn2-c1ccccc1,100%
19,COCCCNC(=O)Cn1nc(N2CCN(c3ccccc3)CC2)ccc1=O,91%
20,CCc1ccc(NC(=O)CC2C(=O)N(c3cccc(C)c3)C(=O)N2Cc2cccs2)cc1 (stereo not drawn),20% (active)
21,CCOc1ccc(CCNC(=O)c2cc3c(s2)-c2ccccc2OC3)cc1OCC,67%
22,Cc1ccc(CSc2nc3ccncc3n2Cc2nc(-c3ccc(Cl)cc3)oc2C)cc1,63%
23,Nc1nc(SCC(=O)Nc2cccc(C(F)(F)F)c2)n[nH]1,63%
24,CCOc1ccccc1NC(=O)c1cnn2c(C(F)F)cc(-c3ccccc3)nc12,58% (active)
25,COc1ccccc1CNC(=O)Cn1c(=O)ccc2cc(S(=O)(=O)N3CCCC3)ccc21,69%
26,COc1ccc(CCNC(=O)c2cc(-c3ccc(C)c(C)c3)nc3ccccc23)cc1OC,120%
27,Cc1ccccc1CSc1cn(CC(=O)N2CCCCC2)c2ccccc12,71% (active)
28,Cc1cccc(CC(=O)NC2CC(=O)N(c3cccc(F)c3)C2)c1 (stereo not drawn),67%

# Source: PubChem BioAssay AID463173 (ICCB-Longwood Screening Facility, Harvard Medical School, 2010)
